Data published in PubChem BioAssay (NCATS).
Where “and” joins values, the source holds several entries; their conditions need not be identical. Identical values can stand only once. Records with an inconclusive call do not appear. Calls of active or inactive are those of the source. Calls follow the shape of the full dose curve.

Test: qHTS Assay for Lipid Storage Modulators (AID 1519); as to activity change, negative = inhibition: % is scaled to controls: 0 for no effect and ±100 for the full control effect
Details: Drosophila S3 cells, BODIPY lipid droplet/cell ratio, laser cytometry, cells loaded with oleic acid
Text: NIH Molecular Libraries Probe Production Centers Network [MLPCN]
NIH Chemical Genomics Center [NCGC]
Assay Submitter (PI): Beller, Mathias; Max-Planck-Institut fur Biophysikalische Chemie
NCGC Assay Overview: Storing lipids as a reservoir for energy or the anabolism of elementary metabolites is a common feature of probably all cells and is conserved from bacteria to humans. The universal cellular lipid storage organelle is the so-called lipid storage droplet (LD). Although ubiquitous, LDs share a simple structure composed of a hydrophobic core that harbors the storage lipids, which is shielded by a droplet-specific phospholipid monolayer to which proteins are attached. The current model of LD biogenesis involves an incorporation of the lipid core into the membrane leaflets of the endoplasmic reticulum (ER) followed by a subsequent budding-like maturation of a LD, which ultimately pinches off. Once released, LD volume can increase by localized lipogenesis or fusion of existing droplets. Storage lipids are re-mobilized enzymatically by lipase activity. Lipase regulation in the adipocyte is heavily studied and involves multiple components including catecholamine signaling, the LD-associated proteins Perilipin and comparative gene identification-58 (CGI-58) and at least two lipases named hormone sensitive lipase (HSL) and adipocyte triglyceride lipase (ATGL). LD regulation outside of the adipocyte is poorly understood and only few components are known. However, there is an urgent need to learn more about ectopic fat depots as mislocalized storage of lipids, for example in the liver or muscle, is an eminent health problem associated with insulin resistance or the metabolic syndrome. We developed a laser-scanning cytometer assay to enable 1,536-well screening and combined the results of the small molecules screen with an RNAi database based on lipid storage.
NCGC Assay Protocol Summary:
We dispensed 4 uL of cells at 1.25 x 10^6 cells/mL into LoBase Aurora COC 1,536-well plates (black walled, clear bottom) with a bottle-valve solenoid-based dispenser (Aurora) to obtain 5,000 cells/well. Triacsin C (Sigma-Aldrich T-4540), an inhibitor of long-chain fatty acyl CoA synthetase that blocks synthesis of triglycerides, was used as a positive control for lipid under-storage. A total of 23 nL of compound solution of different concentrations were transferred to the assay plates using a Kalypsys pin tool equipped with a 1,536-pin array containing 10-nL slotted pins (FP1S10, 0.457-mm diameter, 50.8 mm long; V&P Scientific). One microliter of oleic acid (400 uM) was added, and the plate was lidded with stainless steel rubber gasket lined lids containing pinholes. […] Fluorescence was detected by excitation of the fluorophores with a 488-nm laser on an Acumen Explorer (TTP Lab Tech). The total intensity in channel 1 (500-530 nm) reflected lipid droplet accumulation. […] The ratio of the total intensity in PMT channel 1 over total intensity of channel 3 was also calculated. Percent activity was computed relative to an internal control (100% inhibited lipid droplet deposition due to the presence of 20 uM Triacsin C), which was added to 32 wells/plate.

[1] = measured here: cell count channel max response
[2] = measured here: lipid channel max response

SMILES	activity change, negative = inhibition (at 25.7 µM (top of the series))	max response [1]	max response [2]	activity change, negative = inhibition (at 57.5 µM (top of the series))
CCOc1ccc(NC(C)=O)cc1	-1.03% (inactive)	1.01%	-4.32%	–
CCN(CC)CCNC(=O)c1cc(Br)c(N)cc1OC	-3.04% (inactive)	-6.94% and 12.8%	-8.36% and 21.9%	5.14% (inactive)
CCc1cc(Cl)c(OC)c(C(=O)NC[C@@H]2CCCN2CC)c1O	-7.25% (inactive)	-16.4%	-19.5%	–
COc1ccc(C(Cl)=C(c2ccc(OC)cc2)c2ccc(OC)cc2)cc1	1.46% (inactive)	-13.4%	-12.3%	–
COc1cc(N)c(Cl)cc1C(=O)NC1CCN(Cc2ccccc2)CC1	0.953% (inactive)	-2.73% and -2.52%	-0.303% and 10.6%	9.3% (inactive)
CCCN(CCC)S(=O)(=O)c1ccc(C(=O)O)cc1	-2.1% (inactive)	0.958% and 6.83%	0.939% and 10.4%	1.2% (inactive)
CCCc1ncc(C[n+]2ccccc2C)c(N)n1	-1.66% (inactive)	1.76%	0%	–
O=C(O)P(=O)(O)O	–	17.9%	24.7%	3.11% (inactive)
CCN1CCCC(OC(=O)C(c2ccccc2)c2ccccc2)C1 (configuration not stated)	–	-5.03%	-14.3%	-10.7% (inactive)
CCN(CC)CCOc1ccc2c(c1)C(=O)c1cc(OCCN(CC)CC)ccc1-2	–	-3.23%	9.04%	7.59% (inactive)
CC(C(=O)O)c1cccc(Oc2ccccc2)c1 (configuration not stated)	–	14.6%	29.6%	9.66% (inactive)
NC(=O)c1ccccc1O	–	13.3%	29.8%	8.72% (inactive)
CCCCC(CC)CN1CN(CC(CC)CCCC)CC(C)(N)C1 (configuration not stated)	–	28.9%	41.5%	3.27% (inactive)
